Results published in PubChem BioAssay AID1159580 (chemical genetic matrix, 2015).
Among all 5,500 compounds or so, about 2,000 (36%) were called active. Not shown: some 18% with an inconclusive outcome. Cut-off read from the data, not from the text of the source: active = normalized growth mostly below about 0.91 (no sharp cut-off); inconclusive = no clear call, values can overlap the other calls; inactive = mostly above about 0.92. The list shows a part of the results.

Assay: chemical genetic growth profiling, strain panel (AID 1159580);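 note: tested at 20 µM; growth read once vehicle control cultures reached saturation at 30 °C; 1 = growth at the plate median or of vehicle wells; lower values mean less growth of the strain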
Details: S. cerevisiae deletion strains, growth OD

Measured: normalized growth

O=C1N(c2ccccc2)c2ccccc2C1(Cc1ccncc1)Cc1ccncc1
inactive: locus YAL040C, strain CLN3, hits give low values 1.01 | locus YCL061C, strain MRC1 (second series), hits give low values 1.01 | locus YDR150W, strain NUM1, hits give low values 1 | locus YDR363W, strain ESC2, hits give low values 1.03 | locus YER002W, strain NOP16, hits give low values 0.988 | locus YJR075W, strain HOC1, hits give low values 1.02 | locus YMR307W, strain GAS1, hits give low values 0.997 | locus YNL175C, strain NOP13, hits give low values 0.996 | locus YNL197C, strain WHI3, hits give low values 0.997 | locus YNL224C, strain SQS1, hits give low values 1 | locus YNL322C, strain KRE1, hits give low values 1.03 | locus YOR083W, strain WHI5 (second series), hits give low values 1.02 | locus YPL055C, strain LGE1, hits give low values 1.03 | locus YPL241C, strain CIN2, hits give low values 0.995

CC1(C)CC2C1CC[C@]1(C)CCC3C(C(=O)O)CC(=O)O[C@@]32C1 (some centres not stated)
active: locus YDR335W, strain msn5, hits give low values 1.15 [resistant] | locus YLR258W, strain gsy2, hits give low values 1.1 [resistant] | locus YOR070C, strain gyp1, hits give low values 1.14 [resistant] | locus YOR080W, strain dia2, hits give low values 1.1 [resistant] | locus YOR290C, strain snf2, hits give low values 1.18 [resistant]
inactive: locus YAL021C, strain ccr4, hits give low values 1.07 | locus YAL026C, strain drs2, hits give low values 1.07 | locus YAL030W, strain snc1, hits give low values 1.04 | locus YBL061C, strain skt5, hits give low values 1.03 | locus YBR009C, strain hhf1, hits give low values 1.03 | locus YBR023C, strain chs3, hits give low values 1.02 | locus YBR171W, strain sec66, hits give low values 1.07 | locus YBR231C, strain swc5, hits give low values 1.06 | locus YBR279W, strain paf1, hits give low values 1.01 | locus YCL011C, strain gbp2, hits give low values 1.03 | locus YCL016C, strain dcc1, hits give low values 1.06 | locus YCL061C, strain MRC1, hits give low values 1.03 | locus YCR088W, strain abp1, hits give low values 1.03 | locus YDL005C, strain med2, hits give low values 1.04 | locus YDL040C, strain nat1, hits give low values 1.05 | locus YDR001C, strain nth1, hits give low values 1.04 | locus YDR069C, strain doa4, hits give low values 1.06 | locus YDR137W, strain rgp1, hits give low values 1.04 | locus YDR159W, strain sac3, hits give low values 1.05 | locus YDR195W, strain ref2 1.06 | locus YDR297W, strain sur2, hits give low values 1.05 | locus YDR334W, strain swr1, hits give low values 1.09 | locus YDR392W, strain spt3, hits give low values 1.14 | locus YEL003W, strain gim4, hits give low values 1.02 | locus YEL037C, strain rad23, hits give low values 1.06 | locus YEL061C, strain CIN8 (second series), hits give low values 1.04 | locus YER015W, strain faa2, hits give low values 1.02 | locus YER016W, strain bim1, hits give low values 1.04 | locus YER111C, strain swi4, hits give low values 1.01 | locus YER155C, strain BEM2 (second series), hits give low values 1.04 | locus YFR010W, strain ubp6, hits give low values 1.09 | locus YGL167C, strain pmr1, hits give low values 1.05 | locus YGL173C, strain kem1, hits give low values 1.03 | locus YGL227W, strain vid30, hits give low values 1.02 | locus YGL240W, strain doc1, hits give low values 1.06 | locus YGL253W, strain hxk2, hits give low values 1.06 | locus YHR013C, strain ard1, hits give low values 1.05 | locus YHR027C, strain rpn1, hits give low values 1.03 | locus YHR030C, strain SLT2, hits give low values 1 | locus YHR079C, strain IRE1, hits give low values 1 | locus YHR142W, strain chs7, hits give low values 1.05 | locus YJL092W, strain hpr5, hits give low values 1.07 | locus YJL095W, strain BCK1 (second series), hits give low values 1.04 | locus YJL095W, strain BCK1, hits give low values 0.99 | locus YJL115W, strain asf1, hits give low values 1.06 | locus YJL129C, strain trk1, hits give low values 1.09 | locus YJL154C, strain vps35, hits give low values 1.05 | locus YJL164C, strain tpk1, hits give low values 1.02 | locus YJL166W, strain qcr8, hits give low values 1.05 | locus YJL187C, strain SWE1, hits give low values 1.03 | locus YJR066W, strain TOR1, hits give low values 0.942 | locus YKL160W, strain elf1, hits give low values 1.05 | locus YKR026C, strain gcn3, hits give low values 1.02 | locus YKR091W, strain srl3, hits give low values 1.04 | locus YLL001W, strain dnm1, hits give low values 1.07 | locus YLL026W, hits give low values 1.01 | locus YLL041C, strain sdh2, hits give low values 1.01 | locus YLR027C, strain aat2, hits give low values 1.04 | locus YLR113W, strain HOG1, hits give low values 0.98 | locus YLR221C, strain rsa3, hits give low values 1.02 | locus YLR262C, strain YPT6 (second series), hits give low values 1.07 | locus YLR320W, strain mms22, hits give low values 1.05 | locus YLR342W, strain FKS1, hits give low values 1.02 | locus YLR357W, strain rsc2, hits give low values 1.13 | locus YLR370C, strain arc18, hits give low values 1.03 | locus YLR384C, strain iki3, hits give low values 1.01 | locus YML120C, strain ndi1, hits give low values 1.04 | locus YMR058W, strain fet3, hits give low values 1.03 | locus YMR125W, strain sto1, hits give low values 1.06 | locus YMR129W, hits give low values 1.05 | locus YMR205C, strain PFK2, hits give low values 1.04 | locus YMR231W, strain pep5, hits give low values 1.03 | locus YNL071W, strain lat1, hits give low values 1.04 | locus YNL183C, strain NPR1, hits give low values 0.931 | locus YNL209W, strain ssb2, hits give low values 1.01 | locus YNL322C, strain KRE1 (second series), hits give low values 1.02 | locus YNR049C, strain mso1, hits give low values 1.05 | locus YOR001W, strain rrp6, hits give low values 1.06 | locus YOR083W, strain WHI5, hits give low values 1.08 | locus YOR106W, strain vam3, hits give low values 1.05 | locus YOR231W, strain MKK1, hits give low values 0.985 | locus YOR265W, strain rbl2, hits give low values 1.05 | locus YOR270C, strain vph1, hits give low values 1.14 | locus YPL051W, strain arl3, hits give low values 1.03 | locus YPL078C, strain atp4, hits give low values 1.07 | locus YPL106C, strain sse1, hits give low values 1.11 | locus YPL240C, strain hsp82, hits give low values 1.02 | locus YPL256C, strain CLN2, hits give low values 0.967
